Compound activity (PubChem BioAssay)
A selection: hits, their analogues and other compounds. The true share with any hit is near 1.1%.
NR2F2 inh: NR2F2 (human) inhibition, primary screen; P24468; HEK293T NGFI-A luciferase reporter, luminescence; inhibition, % at 8.6 µM; 370,000 tested, 0.7% active; AID 686940;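 active = inhibition above a per-plate cutoff, mean inhibition of test wells between control levels plus 3 SD, cut at about 38% in these data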;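 note: cells cotransfected with COUP-TFII expression vector driving the NGFI-A reporter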
NR5A2 inv ag: inverse agonists of human LRH-1 (NR5A2); O00482; HEK293T StAR-luciferase reporter, LRH-1 transfected, 24 h; inhibition, % at 3.6 µM; 360,000 tested, 0.13% active;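 active = inhibition above the mean inhibition of all tested compounds plus 3 SD, cut at about 73% in these data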
GalR3 antagonist: human GalR3 antagonism; HEK293 GalR3-CNG cAMP membrane potential fluorescence; galR3 body fused to GalR1 C-terminus; inhibition, % at 3 µM; 360,000 tested, 0.44% active; AID 651719;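 active = inhibition above the screen-wide average plus 3 SD, cut at about 13% in these data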;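 note: forskolin and galanin both at EC90 stimulate the cells; cAMP rise reported by CNG channel membrane potential dye signal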
SRC3 inh: inhibits human SRC3 coactivator; HEK293 GAL4-SRC3 luciferase reporter, luminescence; 360,000 tested, 0.17% active; AID 588352; inhibition, % at 3.6 µM;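 active = inhibition above a per-campaign cutoff, the mean of all compounds plus 3 SD, cut at about 60% in these data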;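 note: higher means less SRC3-driven luciferase light from the GAL4 reporter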
Target sequence (Q9Y6Q9 whole entry, looked up, the tested form may be a part): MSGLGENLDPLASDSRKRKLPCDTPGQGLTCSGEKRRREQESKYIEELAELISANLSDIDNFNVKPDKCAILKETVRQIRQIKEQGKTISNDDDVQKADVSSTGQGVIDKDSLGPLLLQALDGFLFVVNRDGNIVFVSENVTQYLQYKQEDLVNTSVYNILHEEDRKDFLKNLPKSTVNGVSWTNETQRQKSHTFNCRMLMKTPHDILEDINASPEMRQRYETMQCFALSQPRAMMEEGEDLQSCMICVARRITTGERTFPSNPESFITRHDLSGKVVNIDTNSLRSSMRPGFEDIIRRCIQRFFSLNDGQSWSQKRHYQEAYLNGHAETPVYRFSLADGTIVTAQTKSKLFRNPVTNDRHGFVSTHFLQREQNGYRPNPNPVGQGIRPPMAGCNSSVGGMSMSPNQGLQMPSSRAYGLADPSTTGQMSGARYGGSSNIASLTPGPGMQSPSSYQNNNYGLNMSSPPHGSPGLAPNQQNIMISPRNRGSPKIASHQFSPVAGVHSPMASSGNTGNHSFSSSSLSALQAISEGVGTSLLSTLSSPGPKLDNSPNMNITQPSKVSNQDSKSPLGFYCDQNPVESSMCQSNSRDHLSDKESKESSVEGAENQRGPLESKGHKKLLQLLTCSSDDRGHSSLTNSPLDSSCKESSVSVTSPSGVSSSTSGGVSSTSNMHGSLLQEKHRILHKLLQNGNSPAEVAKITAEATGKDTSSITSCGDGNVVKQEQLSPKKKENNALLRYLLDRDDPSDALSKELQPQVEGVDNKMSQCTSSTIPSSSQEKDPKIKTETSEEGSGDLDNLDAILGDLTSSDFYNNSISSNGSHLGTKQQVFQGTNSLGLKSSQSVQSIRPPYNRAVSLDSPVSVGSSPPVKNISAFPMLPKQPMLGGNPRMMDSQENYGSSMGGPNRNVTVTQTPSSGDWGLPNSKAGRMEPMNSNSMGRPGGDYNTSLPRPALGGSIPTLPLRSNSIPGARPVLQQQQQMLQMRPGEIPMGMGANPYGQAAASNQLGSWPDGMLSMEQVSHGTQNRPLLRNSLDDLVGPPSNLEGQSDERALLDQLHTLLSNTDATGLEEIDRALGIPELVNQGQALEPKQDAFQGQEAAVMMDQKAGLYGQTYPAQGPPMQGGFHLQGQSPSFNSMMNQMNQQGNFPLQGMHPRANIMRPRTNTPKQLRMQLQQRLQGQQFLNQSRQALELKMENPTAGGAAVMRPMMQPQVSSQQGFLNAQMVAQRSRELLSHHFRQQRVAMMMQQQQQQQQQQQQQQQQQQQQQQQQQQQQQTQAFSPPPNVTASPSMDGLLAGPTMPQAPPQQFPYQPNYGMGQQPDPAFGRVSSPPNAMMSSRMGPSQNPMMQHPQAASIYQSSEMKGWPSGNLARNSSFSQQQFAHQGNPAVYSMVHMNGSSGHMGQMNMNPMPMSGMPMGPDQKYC
NCOA2 inhibitor: human SRC2 (NCOA2) inhibition; Q15596; HEK293 GAL4-SRC2 luciferase reporter, luminescence; 370,000 tested, 0.17% active; inhibition, % at 9 µM;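 active = inhibition above the mean inhibition of all tested compounds plus 3 SD, set per campaign, cut at about 52% in these data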
SRC1 inh: inhibits human SRC1 coactivator | Q15788 | HEK293 GAL4-SRC1 luciferase reporter, luminescence | inhibition, % at 3.6 µM | 360,000 tested, 0.12% active;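 active = inhibition above the campaign mean plus 3 SD, with each screening campaign given its own cutoff, cut at about 60% in these data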
VP16 Luc counter: VP16 inhibition counter-screen for COUP-TFII; shares compounds with NR2F2 inh; HEK293 Gal4-VP16 luciferase reporter, luminescence; inhibition, % at 8.5 µM; 2,500 tested, 25% active; AID 687007; in the data active = inhibition above about 13%
NR2F2 inh conf: confirmation of human COUP-TFII (NR2F2) inhibitors. HEK293 NGFI-A luciferase reporter, luminescence. AID 687008. 2,500 tested, 45% active. inhibition, % at 8.5 µM. shares compounds with NR2F2 inh;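 active = mean inhibition over three repeats above a set limit taken from the earlier primary screen, cut at about 38% in these data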
Large screens that a line does not name were inactive (follow-up assays come after a bar, where shown); ! = not active in a repeat.

COc1ccc(CN(C)C(=O)c2ccc(OCC(=O)Nc3cccc(C(F)(F)F)c3)c(OC)c2)c(OC)c1	NR2F2 inh 71, GalR3 antagonist 55 | VP16 Luc counter inactive | NR2F2 inh conf 59
Cc1ccc(C)c(N2CCN(C(=O)C3CCN(S(=O)(=O)c4c(C)noc4C)CC3)CC2)c1	NR2F2 inh 53 | VP16 Luc counter inactive | NR2F2 inh conf inactive
CC(C)(C)c1ccc(-n2ncc3c2CCCC3NC(=O)c2ccncc2)cc1 (configuration not stated)	none
O=C(NCCN1C(=O)C2C3C=CC(C3)C2C1=O)c1cc(F)cc(F)c1 (configuration not stated)	none (no result: NR5A2 inv ag, GalR3 antagonist, SRC3 inh, SRC1 inh)
COc1ccc(NC(=O)C2Cc3c(-c4ccccc4Oc4ccccc4)ccnc3O2)cc1OC (configuration not stated)	NR2F2 inh 64 | VP16 Luc counter inactive | NR2F2 inh conf inactive
CCN=C1NN=C(c2cc(C)n(Cc3ccco3)c2C)CS1	NR2F2 inh 72.9, SRC3 inh 61.7, NCOA2 inhibitor 71.3 | VP16 Luc counter 20.8 | NR2F2 inh conf 91.5
CC(C)Oc1ccc(-c2csc(N3CCC(C(N)=O)CC3)n2)cc1	none (no result: NR5A2 inv ag, GalR3 antagonist, SRC3 inh, NCOA2 inhibitor, SRC1 inh)
Cc1ccc(C(=O)C[n+]2cc(-c3ccc(C)cc3)n3c2CCCCC3)cc1	NR2F2 inh 46, NR5A2 inv ag 74, GalR3 antagonist 20 | VP16 Luc counter inactive | NR2F2 inh conf inactive
CCCOc1ccc(/C=N/NC(=S)Nc2ccccc2[N+](=O)[O-])c(O)c1	NR2F2 inh 73, NCOA2 inhibitor 52 (no result: NR5A2 inv ag, SRC3 inh, SRC1 inh) | VP16 Luc counter 73 | NR2F2 inh conf 83
Cc1cc(C)c2c(N)c(C(=O)Nc3ncc(C)s3)sc2n1	NR2F2 inh 74, NCOA2 inhibitor 77 | VP16 Luc counter 35 | NR2F2 inh conf 67
CCOC(=O)C1(Cc2ccc(Cl)cc2)CCN(C(=O)c2sc(C)nc2C)CC1	NR2F2 inh 42.2 | VP16 Luc counter inactive | NR2F2 inh conf inactive
COC(=O)N(C)c1nc2ccccc2s1	none
COc1ccc(C(=O)C2CCN(C(=S)NCCc3ccc(OC)c(OC)c3)CC2)cc1	NR2F2 inh 44.0 | VP16 Luc counter inactive | NR2F2 inh conf inactive
CC(C)c1ccc(-c2nc3ccccc3s2)cc1	NR2F2 inh 89, NR5A2 inv ag 82, SRC3 inh 87, NCOA2 inhibitor 80, SRC1 inh 82 | VP16 Luc counter 68 | NR2F2 inh conf 98
Cc1c(C(=O)N(Cc2ccccc2)C2CCS(=O)(=O)C2)oc2ccccc12 (configuration not stated)	none (no result: GalR3 antagonist)
COC(=O)[C@]12C[C@H](CC(=O)N3CCC(c4ccccc4)CC3)C(=O)N(Cc3ccco3)C1=C[C@H](C1CCCC1)O[C@@H]2C	none (no result: NR5A2 inv ag, GalR3 antagonist, SRC3 inh, SRC1 inh)
CCOC(=O)N1CCC(NC(=O)C2CCCN(Cc3nc(-c4cccc(C)c4)oc3C)C2)CC1 (configuration not stated)	NR2F2 inh 42 | VP16 Luc counter inactive | NR2F2 inh conf inactive
CC(C)Cn1c(N)c(C(=O)COC(=O)CC23CC4CC(CC(C4)C2)C3)c(=O)n(C)c1=O	NR2F2 inh 45.4 | VP16 Luc counter inactive | NR2F2 inh conf 57.2
C[n+]1c2n(c3ccccc31)N=C(c1ccccc1)CS2	NR2F2 inh 40 | VP16 Luc counter inactive | NR2F2 inh conf 47!
O=C(O)c1cccc(CSc2nnc(COc3ccccc3)o2)c1	NR2F2 inh 41 | VP16 Luc counter 35 | NR2F2 inh conf inactive
Cc1cc(C(=O)COC(=O)c2ccccc2O)c(C)n1Cc1cccs1	NR2F2 inh 97, NR5A2 inv ag 94, SRC3 inh 87, NCOA2 inhibitor 86, SRC1 inh 90 | VP16 Luc counter 81 | NR2F2 inh conf 104
CN(C(=O)OC(C)(C)C)c1ccc(-c2nc3ccccc3s2)cc1	NR2F2 inh 97, NR5A2 inv ag 85, SRC3 inh 87, NCOA2 inhibitor 85, SRC1 inh 86 | VP16 Luc counter 87 | NR2F2 inh conf 107
Cc1ccccc1C1=NC(C(F)(F)F)(C(F)(F)F)c2c(n(C)c(=O)n(C)c2=O)N1	none
COC(=O)c1ccc2nc(-c3ccccc3)c(Cc3cccc(Cl)c3)n2c1	none (no result: NR5A2 inv ag, SRC3 inh, SRC1 inh)
Cc1cc(C(=O)COC(=O)c2ccccc2O)c(C)n1CC1CCCO1 (configuration not stated)	NR2F2 inh 97, NR5A2 inv ag 91, SRC3 inh 88, NCOA2 inhibitor 89, SRC1 inh 90 | VP16 Luc counter 89 | NR2F2 inh conf 105
Cc1cc(C(=O)COC(=O)c2cccc(NS(C)(=O)=O)c2)c(C)n1CC1CCCO1 (configuration not stated)	NR2F2 inh 72 | VP16 Luc counter inactive | NR2F2 inh conf 57
COc1ccc(C(=O)Nc2ccc(Cl)c(S(=O)(=O)Nc3ccccc3OC)c2)cc1	NR2F2 inh 63 | VP16 Luc counter inactive | NR2F2 inh conf 67
Cc1nc(-c2ccc(C(=O)Nc3cccc(F)c3)cc2)cs1	NR2F2 inh 55.8 | VP16 Luc counter inactive | NR2F2 inh conf inactive
CCC(=O)Nc1cc2nn(-c3ccc(OC)cc3)nc2cc1C	none
O=C(O)CNC(=S)N(Cc1ccc(F)cc1)C1CCCCC1	none
COc1ccc([N+](=O)[O-])cc1NC(=S)NC(NC(=O)C(c1ccccc1)c1ccccc1)C(Cl)(Cl)Cl (configuration not stated)	NR2F2 inh 41 | VP16 Luc counter inactive | NR2F2 inh conf inactive
COc1ccc(Cn2cc(CN3[C@H](CC(C)C)COc4cc(Br)ccc4S3(=O)=O)nn2)cc1	none (no result: NR5A2 inv ag, GalR3 antagonist, SRC3 inh, SRC1 inh)
COc1ccc(C(=O)NCCN2C(=O)C3C4C=CC(C4)C3C2=O)cc1OC (configuration not stated)	none (no result: NR5A2 inv ag, GalR3 antagonist, SRC3 inh, SRC1 inh)
C[C@H]1[C@@H](NC(=O)c2ccc(C(C)(C)C)cc2)CC[C@@]23CCCN2C(=O)CCC[C@@H]13	none (no result: NR5A2 inv ag, GalR3 antagonist, SRC3 inh, NCOA2 inhibitor, SRC1 inh)
N#Cc1ccc(-c2ccc(OCC(=O)Nc3cccnc3)cc2)cc1	NR2F2 inh 47, NCOA2 inhibitor 53 | VP16 Luc counter inactive | NR2F2 inh conf inactive
COC(=O)[C@]12C[C@H](CC(=O)NCc3ccc(OC)c(OC)c3)C(=O)N(Cc3ccc(Cl)cc3Cl)C1=C[C@H](COCc1ccccc1)O[C@@H]2C	none (no result: NR5A2 inv ag, GalR3 antagonist, SRC3 inh, SRC1 inh)
Cc1ccc(Cl)cc1N1CCN(C(=O)CCS(=O)(=O)c2ccc3c(c2)NC(=O)CO3)CC1	NR2F2 inh 54 | VP16 Luc counter inactive | NR2F2 inh conf inactive
OCC1OC(n2ccc3c(NO)ncnc32)C(O)C1O (configuration not stated)	NR2F2 inh 47.4, NR5A2 inv ag 98.2, SRC3 inh 84.8, SRC1 inh 68.9 | VP16 Luc counter 27.4 | NR2F2 inh conf inactive
Cc1ccccc1C(=O)N(Cc1ccccn1)CC1CCCO1 (configuration not stated)	none (no result: NR5A2 inv ag, GalR3 antagonist, SRC3 inh, SRC1 inh)
CCCCCCCCN1C(=O)[C@@H](CC(=O)NCCC(C)C)C[C@@]2(C(=O)OC)C1=C[C@H](COCc1ccccc1)O[C@@H]2C	none (no result: NR5A2 inv ag, GalR3 antagonist, SRC3 inh, SRC1 inh)
Brc1ccc(OCCN2CCOCC2)cc1	none
Cc1cc(NC(=O)CS(=O)(=O)c2cn(Cc3cccc(Br)c3)c3ccccc23)no1	NR2F2 inh 47.5 | VP16 Luc counter inactive | NR2F2 inh conf inactive
O=C(NCc1ccncc1)C1Cc2c(-c3ccccc3Oc3ccccc3)ccnc2O1 (configuration not stated)	NR2F2 inh 38 | VP16 Luc counter inactive | NR2F2 inh conf inactive
C=CCN(Cc1ccc2c(c1)OCO2)C(C#Cc1ccccc1)c1ccccc1C(F)(F)F (configuration not stated)	none (no result: NR5A2 inv ag, GalR3 antagonist, SRC3 inh, SRC1 inh)
